Measurements taken from the supplement of paper PMC4206461.

Each molecule was assayed on Pseudomonas aeruginosa PA14 dppBCDF deletion mutant (assay: respiration area under curve with compound as sole nitrogen source, 24 h (OmniLog AUC (arbitrary units)); higher = more respiration / better utilisation as nitrogen source, active = 2000 or more; extreme values may be limits of the assay).
Experimental: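 Biolog Phenotype MicroArray plates PM6-PM8: each di/tripeptide is the sole nitrogen source. Tetrazolium reduction was read in the OmniLog every 15 min for 24 h at 37°C and summarised as area under the respiration curve (arbitrary units). Values below 2000 count as no respiration. Strain is the dipeptide ABC transporter deletion mutant.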

Row | Structure (SMILES) | respiration area under curve
1 | NC(=O)C[C@H](NC(=O)[C@@H](N)CO)C(=O)O (plate: PM8) | 10400 (active)
2 | CC(C)C[C@@H](N)C(=O)N[C@@H](Cc1ccc(O)cc1)C(=O)O (plate: PM8) | 0 (inactive)
3 | O=C(O)[C@H](Cc1ccc(O)cc1)NC(=O)[C@@H]1CCCN1 (plate: PM7) | 8430 (active)
4 | CC(C)[C@H](NC(=O)CN)C(=O)O (plate: PM6) | 124 (inactive)
5 | CC(C)[C@H](N)C(=O)N[C@@H](CC(N)=O)C(=O)O (plate: PM7) | 5280 (active)
6 | NC(CO)C(=O)NC(CCC(=O)O)C(=O)O (stereo not given) (plate: PM8) | 0 (inactive)
7 | N[C@@H](CCC(=O)O)C(=O)N[C@@H](CC(=O)O)C(=O)O (plate: PM6) | 0 (inactive)
8 | CC(C)C[C@H](N)C(=O)N1CCC[C@H]1C(=O)O (plate: PM8) | 0 (inactive)
9 | O=C(O)[C@H](Cc1ccccc1)NC(=O)[C@@H]1CCCN1 (plate: PM7) | 3470 (active)
10 | CC[C@H](C)[C@H](NC(=O)[C@@H](N)CC(C)C)C(=O)O (plate: PM6) | 3260 (active)
11 | CC(C)[C@H](NC(=O)[C@@H](N)CC(N)=O)C(=O)O (plate: PM6) | 4910 (active)
12 | NC(=O)CC[C@H](NC(=O)[C@@H]1CCCN1)C(=O)O (plate: PM7) | 1860 (inactive)
13 | N[C@@H](Cc1c[nH]c2ccccc12)C(=O)N[C@@H](CC(=O)O)C(=O)O (plate: PM7) | 0 (inactive)
14 | N[C@@H](Cc1c[nH]c2ccccc12)C(=O)NCC(=O)O (plate: PM7) | 6.75 (inactive)
15 | O=C(O)CC[C@H](NC(=O)[C@@H]1CCCN1)C(=O)O (plate: PM8) | 0 (inactive)
16 | N[C@@H](Cc1ccc(O)cc1)C(=O)N[C@@H](Cc1ccc(O)cc1)C(=O)O (plate: PM7) | 4900 (active)
17 | CSCC[C@H](N)C(=O)N[C@@H](CC(=O)O)C(=O)O (plate: PM7) | 1590 (inactive)
18 | CC(C)C[C@H](NC(=O)[C@@H](N)CCCN=C(N)N)C(=O)O (plate: PM6) | 8090 (active)
19 | NCC(=O)N[C@H](CO)C(=O)O (plate: PM8) | 0 (inactive)
20 | N[C@@H](CO)C(=O)N[C@@H](Cc1ccccc1)C(=O)O (plate: PM7) | 968 (inactive)

Row | Structure (SMILES) | respiration area under curve
21 | CC(C)C[C@H](N)C(=O)N[C@@H](CC(N)=O)C(=O)O (plate: PM8) | 10700 (active)
22 | CC(C)[C@H](N)C(=O)N[C@@H](CC(=O)O)C(=O)O (plate: PM7) | 18 (inactive)
23 | C[C@@H](O)[C@H](N)C(=O)N[C@@H](CC(=O)O)C(=O)O (plate: PM8) | 0 (inactive)
24 | C[C@H](NC(=O)CCN)C(=O)O (plate: PM8) | 0 (inactive)
25 | CC[C@H](C)[C@H](NC(=O)[C@@H]1CCCN1)C(=O)O (plate: PM8) | 1 (inactive)
26 | N[C@@H](CCC(=O)O)C(=O)N[C@@H](Cc1c[nH]c2ccccc12)C(=O)O (plate: PM6) | 728 (inactive)
27 | NC(N)=NCCC[C@H](N)C(=O)N[C@@H](CO)C(=O)O (plate: PM6) | 8440 (active)
28 | N[C@@H](CO)C(=O)NCC(=O)O (plate: PM7) | 1360 (inactive)
29 | C[C@H](NC(=O)CNC(=O)CN)C(=O)O (plate: PM8) | 102 (inactive)
30 | NCC(=O)N[C@H](CC(=O)O)C(=O)O (plate: PM8) | 0 (inactive)
31 | NC(=O)CC[C@H](NC(=O)[C@@H](N)CO)C(=O)O (plate: PM8) | 558 (inactive)
32 | NCC(=O)N[C@@H](CC(=O)O)C(=O)O (plate: PM8) | 6.75 (inactive)
33 | CC(C)C[C@H](NC(=O)CN)C(=O)O (plate: PM6) | 0 (inactive)
34 | CSCC[C@H](N)C(=O)N[C@@H](Cc1ccc(O)cc1)C(=O)O (plate: PM8) | 55.2 (inactive)
35 | CSCC[C@H](NC(=O)[C@H](C)N)C(=O)O (plate: PM8) | 2300 (active)
36 | C[C@@H](N)C(=O)NCC(=O)NCC(=O)O (plate: PM8) | 0 (inactive)
37 | CC(C)C(NC(=O)C1CCCN1)C(=O)O (stereo not given) (plate: PM8) | 134 (inactive)
38 | CC(C)C[C@H](NC(=O)[C@@H](N)CC(=O)O)C(=O)O (plate: PM6) | 0 (inactive)
39 | CC[C@H](C)[C@H](N)C(=O)N[C@@H](C)C(=O)O (plate: PM6) | 88.8 (inactive)
40 | NC(=O)CC[C@H](N)C(=O)N[C@@H](CCC(=O)O)C(=O)O (plate: PM8) | 3750 (active)
